# Only some compounds are listed: those with a hit (about 2.8% of all), similar ones and a draw of the others.
# MITF TRPM1 inh: inhibitors of MITF-dependent TRPM1 promoter reporter, primary screen, cell-based, SK-MEL-5, single point, luciferase; SK-MEL-5 TRPM1 promoter luciferase, 24 h; inhibition, % at 12.5 µM; 0.83% of 330,000 active; AID 488899, 2010;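 active means mean inhibition across replicates of 60% or more, whatever share of single replicates reaches that level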
# Peg3 prom inh: Peg3 promoter-driven luciferase inhibitors, primary screen, cell-based, HeLa, luciferase luminescence; HeLa PEG-Prom luciferase reporter, overnight; inhibition, % at 20 µM; 1.7% of 360,000 active; AID 588405, 2011;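 active means inhibition of at least 50% at 20 µM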
# PAX8 reporter: inhibitors of PAX8-driven TPO luciferase reporter, primary screen, RMG-I cells, single concentration; SteadyGlo, 24 h; inhibition, % at 12.6 µM; 1.2% of 360,000 active;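 active means mean replicate inhibition at least 60% with every replicate also reaching 60%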;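 further: luciferase light reporting Pax8 driven TPO promoter activity; plate controls were median of neutral control wells for no effect and mitoxantrone controls for full effect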
# EBV LMP1 NFkB: EBV LMP1-driven NF-kappaB luciferase reporter inhibitors, primary screen, cell-based, luminescence, single point; 0.69% of 350,000 active; inhibition, % at 12.5 µM; LMP1-induced NF-kappaB luciferase reporter cells; in the data active means inhibition above about 41%;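 further: 0% = neutral control wells and 100% = reference inhibitor control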
# Shn3 3UTR inh: reduction of Shn3 3'UTR firefly luciferase signal, primary screen, Schnurri-3 inhibitor project, cell-based, Clone20 osteoblasts, set 2. 0.52% of 360,000 active. AID 588674, 2011. inhibition, % at 12.5 µM. Clone20 osteoblast Shn3 3'UTR firefly luciferase, 24 h;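 active means mean inhibition of at least 75% with every replicate also reaching 75%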;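 further: 0% = median of neutral control wells and 100% = pilot-screen positive control compound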
# HIF-2a inh: HIF-2a reporter inhibitors, primary screen, luminescence, 786-0 RCC cells | 786-0 RCC cells HIF-2a reporter, luciferase luminescence, overnight | inhibition, % at 18.8 µM | 0.72% of 360,000 active | AID 624352, 2012;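 active means inhibition of the luminescence signal of 40% or more relative to plate controls, in a single-dose primary screen at 18.75 µM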
# The depositor's hits bear a star; . = no result shown.
SMILES,MITF TRPM1 inh,Peg3 prom inh,PAX8 reporter,EBV LMP1 NFkB,Shn3 3UTR inh,HIF-2a inh
COc1ccc(NC(=O)c2ccc(F)cc2)cc1S(=O)(=O)Nc1cc(C)ccc1Br,10,54*,28,1,4,4
CC1(C)CC[C@]2(C(=O)n3ccnc3)CC[C@]3(C)[C@H](C(=O)C=C4[C@@]5(C)C=C(C#N)C(=O)C(C)(C)[C@@H]5CC[C@]43C)[C@@H]2C1,94*,106*,39,90*,94*,90*
CC(C)[C@@H](C)NC(=O)N(C)C[C@@H]1OCc2ccccc2-c2ccccc2C(=O)N([C@@H](C)CO)C[C@H]1C,.,.,-28,.,.,.
O=C(NCCCn1ccnc1)C(=O)NCC1OCCCN1S(=O)(=O)c1ccccc1 (stereo not given),-7,-11,21,-4,90*,-9
Cc1cccc(/C=C2\CCC(=C3SCCCS3)C2=O)c1,33,16,.,48*,52,8
C[C@@H]1CCCCO[C@@H](CN(C)S(=O)(=O)c2ccc(Cl)cc2)[C@H](C)CN([C@H](C)CO)C(=O)c2cc(NS(=O)(=O)c3ccc(F)cc3)ccc2O1,.,.,81*,.,.,.
CC(C)NC(=O)N1CCCCN2[C@H](CO)[C@H](c3ccc(C#Cc4ccccc4F)cc3)[C@@H]2C1,.,.,1,.,.,.
Cc1ccc(NC(=O)C2CC(=O)N/C(=N/N=C/c3ccco3)S2)cc1C (stereo not given),5,22,118*,-26,-7,20
C#CCOCCOCCOCCNc1nc(N2CCN(C(=O)CCCCCCCCCCNC(=O)[C@H]([C@@H](C)CC)n3cc(CCCCN=C(N)N)nn3)CC2)nc(N2CCN(C(=O)CCCCCCCCCCNC(=O)[C@H](CO)n3cc(CCCCCN)nn3)CC2)n1,85*,28,.,3,29,0
C(=C\c1nc(N2CCCC2)c2ccccc2n1)/c1ccccc1,2,103*,3,-4,-1,-78
CSc1nc(-c2ccc(Cl)cc2)nc(N)c1C#N,.,18,-5,.,-17,11
CC=Cc1ccc2n(c1=O)C[C@H]1[C@H](CO)[C@@H](C(=O)Nc3nccs3)N(Cc3ccccc3F)[C@@H]21 (mixture of isomers),.,.,-5,.,.,.
O=C(CCCN1C(=O)/C(=C/c2ccccc2Cl)SC1=S)NNC(=O)c1cccnc1,17,23,15,-21,9,84*
O=C(C[C@H]1C=C[C@H](NC(=O)C2CCC2)[C@@H](CO)O1)NCc1ccncc1,.,.,-26,.,.,.
Cc1ccc(S(=O)(=O)N(C)C[C@@H]2OCCCC[C@@H](C)Oc3ccc(NS(=O)(=O)c4c(C)noc4C)cc3C(=O)N([C@H](C)CO)C[C@H]2C)cc1,.,.,6,.,.,.
COc1cccc(S(=O)(=O)N(C)C[C@@H]2Oc3cc(C4=CCCCC4)ccc3S(=O)(=O)N([C@@H](C)CO)C[C@H]2C)c1,.,.,77*,.,.,.
O=c1c2ccccc2sn1-c1ccccc1,-5,65*,.,-4,16,-69
COc1cccc(Nc2nc(N)nc(CCl)n2)c1,-28,31,97*,-20,.,-72
O=C(NCC1CCN(Cc2ccc(Cl)cc2)CC1)C1CCCN(c2ncnc3c2nc2n3CCCCC2)C1 (stereo not given),27,51*,37,21,26,16
CC(C)NC(=O)Nc1ccc2c(c1)CC(=O)N([C@H](C)CO)C[C@H](C)[C@H](CN(C)S(C)(=O)=O)O2,.,.,3,.,.,.
CCc1ccc(-c2cc(C(F)(F)F)n3nc(C(=O)Nc4cnn(Cc5ccc(C)cc5)c4)cc3n2)s1,54,43,.,-15,91*,3
CC(C)NC(=O)N(C)C[C@H]1Oc2ccc(NC(=O)Nc3ccccc3)cc2CC(=O)N([C@H](C)CO)C[C@H]1C,.,.,-26,.,.,.
COc1ccccc1C#Cc1ccc([C@@H]2[C@@H](CO)N(C(=O)C3CCC3)[C@H]2C#N)cc1,.,.,39,.,.,.
O=C(c1ccc(F)cc1)C(CN1CCOCC1)c1ccccc1 (stereo not given),90*,105*,.,26,94*,30
O=C(C[C@@H]1CC[C@H](NS(=O)(=O)c2ccc(F)cc2)[C@@H](CO)O1)NC1CCC1,.,.,-2,.,.,.
Cc1ccccc1-c1cnc2c(c1)C(=O)N([C@H](C)CO)C[C@@H](C)[C@H](CN(C)C(=O)c1ccccc1)O2,.,.,12,.,.,.

# Assay outcomes from PubChem.
